# Bioassay records (PubChem)
# Shiga inhibitor – blocks Shiga toxin action in Vero cells; Vero cells, Shiga toxin protein synthesis inhibition reporter; actives 9.2% (n = 290,000); AID 2315; inhibition, % at 38.7 µM; in the data active = inhibition mostly above about 28%, no sharp cut-off; inactive = mostly below about 43%
# AmpC inh no detg – AmpC beta-lactamase inhibition without detergent; P00811; AmpC nitrocefin hydrolysis, absorbance 480 nm, 0.0001% Triton; Potency, µM (highest dose often 57.1 µM), usual class: inhibitors; actives 0.52% (n = 330,000); AID 485341; also: nearly all actives have a fitted effect of over 20% in size
# Target sequence (P00811 whole entry, looked up): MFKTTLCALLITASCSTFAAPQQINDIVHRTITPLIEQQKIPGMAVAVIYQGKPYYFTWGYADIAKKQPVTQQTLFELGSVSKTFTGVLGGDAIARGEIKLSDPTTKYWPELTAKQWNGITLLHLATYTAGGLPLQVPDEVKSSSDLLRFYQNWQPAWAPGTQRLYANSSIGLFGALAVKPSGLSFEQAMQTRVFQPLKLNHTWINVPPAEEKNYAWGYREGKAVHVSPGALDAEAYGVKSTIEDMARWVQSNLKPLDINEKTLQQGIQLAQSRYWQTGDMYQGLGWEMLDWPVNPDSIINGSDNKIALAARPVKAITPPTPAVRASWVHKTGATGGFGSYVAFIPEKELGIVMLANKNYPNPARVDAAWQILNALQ
#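 AmpC (5.3 nM in the dispensed reagent) in 20 mM phosphate pH 7.0 with 0.01% (detergent screen) or 0.0001% Triton X-100 was preincubated with compounds for 15 min at room temperature. Nitrocefin was then added from an 800 uM solution, and hydrolysis was followed at 480 nm.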
# AmpC inh detg – inhibitors of E. coli AmpC beta-lactamase with detergent | P00811 | AmpC hydrolysis of nitrocefin, absorbance 480 nm, 0.01% Triton | Potency, µM (top dose mostly 114 µM), hits mostly inhibitors | actives 0.041% (n = 370,000) | AID 485294; also: nearly all actives have a fitted effect of over 25% in size
#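 AmpC (5.3 nM in the dispensed reagent) in 20 mM phosphate pH 7.0 with 0.01% (detergent screen) or 0.0001% Triton X-100 was preincubated with compounds for 15 min at room temperature. Nitrocefin was then added from an 800 uM solution, and hydrolysis was followed at 480 nm.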
# AMA1-RON2 inh – disrupts binding of P. falciparum AMA1 to RON2; AlphaScreen AMA1-biotinylated RON2 peptide binding; Potency, µM (top dose mostly 58.2 µM), actives largely listed as inhibitors; actives 0.2% (n = 360,000); also: nearly all actives have a fitted effect of over 45% in size
#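 AMA1 (3D7) with his tag at 25 nM final met compounds first, then biotinylated RON2 peptide at 25 nM; detection used donor plus acceptor beads, 10 µg/mL apiece, read by AlphaScreen after 30 min at room temperature.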
# SARS PLpro yeast – inhibitors of SARS-CoV papain-like protease in yeast; Potency, µM (series often up to 32.9 µM), actives largely listed as activators; S. cerevisiae expressing SARS-CoV PLpro, growth rescue; AID 485353; actives 0.19% (n = 330,000); calls by dose curve; also: nearly all actives have a fitted effect of over 55% in size
# CHX counter – affects cycloheximide protein synthesis inhibition readout, counter-screen; cell reporter, cycloheximide protein synthesis inhibition counterscreen; max response, %; actives 12% (n = 300,000); in the data active = max response mostly above about 13%, no sharp cut-off; inactive = mostly below about 14%; also: read at 38.3 µM for the half of the compounds with a filed dose
# Numbers stand for hits; 0 = inactive; ? = inconclusive; - = no result shown; ! = repeats disagree; [ ] = remark or other dose. Shown is part of a subset that was picked to be rich in hits. Unless noted, calls follow the shape of the dose curve; as a rule, active = well fitted curve in the direction sought with a large enough effect; inconclusive = small, poorly fitted or top-dose-only effect, or another doubt; inactive = no such curve, though single readings can be large; an effect the other way counts as inactive or inconclusive.
SMILES,Shiga inhibitor,AmpC inh no detg,AmpC inh detg,AMA1-RON2 inh,SARS PLpro yeast,CHX counter
O=C(Cc1ccc(F)cc1)N[C@@H]1c2ccccc2CC[C@@H]1O,-,0,-,0,0,-
OC[C@H]1O[C@@H](Oc2cc(O)cc(/C=C/c3ccc(O)cc3)c2)[C@H](O)[C@@H](O)[C@@H]1O,95,0,0,-,0,27
O=C1C2C(C(=O)N1/N=C/c1cccc([N+](=O)[O-])c1)C1C=CC2C12CC2 (configuration not stated),75,0,0,0,0,52
Cc1ccc(NC(=O)CSc2nnc(Cc3csc(C)n3)o2)cc1,-,0,0,0,0,-
CCN1CCN(C(=O)c2ccc3c(c2)N(Cc2cccc(Cl)c2)C(=O)c2ccccc2S3(=O)=O)CC1,-,-,0,-,-,-
O=C(/C=C/c1ccco1)NC(=S)Nc1cccc(C(=O)O)c1,45,0,?,0,0,23
NC(Cc1ccc(C(F)(F)F)cc1)c1csc(NC(=O)NCCc2ccccc2)n1 (configuration not stated),-,-,-,0,-,-
CCCC(=O)N(c1ccc(C(=O)O)cc1)c1nc(-c2ccccc2)c(C)s1,0,0,0,0,0,0
COc1ccc(NC(=O)N2c3ccccc3C(C)=CC2(C)C)cc1,38,0,0,0,0,20
Cc1nc2ccc(NC(=O)c3nn(C(C)C)c(=O)c4ccccc34)cc2s1,0,0,0,0,0,0
Cn1c(C(=O)NCCCN2CCN(c3ccccc3F)CC2)cc2c(=O)n(C)c3ccccc3c21,0,0,0,0,0,0
COc1cn(CC(=O)Nc2cc(C)ccc2C)c(CN2CCCCC2)cc1=O,-,-,0,-,-,-
CC(=O)NCCOc1ccc2oc3ccccc3c2c1,71.3,-,0,0,-,31.3
CC(=O)Nc1ccc(S(=O)(=O)N2CCN(c3cc(C(F)(F)F)ccn3)CC2)cc1,0,0,0,0,0,0
CNC(=O)c1ccccc1Nc1ccc(SC(F)F)cc1,24,0,?,0,0,23
CC1=C(C(=O)N2CCOCC2)C(c2c(C)cc(C)cc2C)NC(=S)N1 (configuration not stated),0,0[11.4 µM],0,0,0,0
CCCNc1oc(-c2cccc3ccccc23)nc1C#N,69.4,0,0,0,0,21.6
COCCNc1oc(/C=C/c2ccccc2)nc1C#N,113,0,0,0,0,56
O=C(NCCCN1CCOCC1)c1cc2ccccc2oc1=O,0,0,0,0,0,0
C[n+]1cc[nH]c1SCC(=O)c1ccccc1,0,0,?,0,0,37
COC(=O)c1ccccc1NC(=O)Cn1c(=O)n(CCCCC(=O)NCc2ccc3c(c2)OCO3)c(=O)c2ccccc21,-,-,0,-,-,-
N/C(=N\OC(=O)CCCOc1ccccc1)c1ccncc1,0,0,0,0,0,0
Nc1nnc(SCCOc2cccc(Br)c2)s1,0,0,0,0,0,0
COc1cc(/C=N/NC(=O)c2ccccc2O)ccc1OC(=O)CC1SC(=O)NC1=O (configuration not stated),58,0,0,0,0,30
Cc1ccc(S(=O)(=O)/N=C2\C=C(NS(=O)(=O)c3ccccc3)C(=O)c3ccccc32)c(C)c1,-,-,-,0,-,-
SMILES,Shiga inhibitor,AmpC inh no detg,AmpC inh detg,AMA1-RON2 inh,SARS PLpro yeast,CHX counter
CCOC(=O)c1ccccc1NC(=O)Cn1ncc2c([nH]c3ccccc32)c1=O,-,-,0,-,-,-
CCN(CC)c1ccc(/C=N/NC(=O)c2ccc(Br)o2)cc1,38,0,?,0,0,33
COc1ccc(S(=O)(=O)NCC2CCC(C(=O)NCc3cccnc3)CC2)cc1 (configuration not stated),0,0,0,0,0,0
CSc1nnc(-c2ccc(Cl)cc2Cl)o1,0,0,0,0,0,52
S=C1NCCN1CC1CCN(CC2CCCC2)CC1,-,-,-,0,-,-
C/C(=C\C(=O)c1ccc(C)cc1)Nc1cccc(O)c1,93.3,0,0,0,0,43.3
CSCC[C@H](NC(=O)[C@H](CC(C)C)NC(=O)[C@@H]1CCCN1C(=O)[C@H](Cc1ccccc1)NC(=O)[C@H](Cc1ccccc1)NC(=O)[C@@H]1CCC(=O)N1)C(N)=O,0,-,-,-,-,0
O=C(CNCc1cccs1)Nc1ccc(S(=O)(=O)N2CCCCC2)cc1,0,0,0,0,0,0
COC(=O)N1C(=O)[C@@](CC(C)C)(c2ccccc2)N1C(=O)OC,0,0,0,-,0,16
CC1(C(=O)NCc2ccccc2)CN(S(C)(=O)=O)CC(=O)N1CCc1ccccc1 (configuration not stated),-,-,-,0,-,-
COc1cc(OC)cc(C(=O)NC(=S)N2CCCCC2c2cccnc2)c1 (configuration not stated),0,0,?,0,0,0
Cc1ccc(NC(=O)c2ccco2)cc1C,83.9,0,0,0,0,37.1
O=C(COC(=O)c1sc2ccccc2c1Cl)NC1CCCCC1,0,0,0,0,0,20.0
CN1C(=O)c2ccccc2C(C(=O)NCCCN2CCCC2=O)C1c1c[nH]c2ccccc12 (configuration not stated),0,0,0,0,0,0
CN(C(=O)CSc1ccncc1)C1CCCN(Cc2ccccc2F)C1 (configuration not stated),0,0,0,0,0,0
CC(=O)Nc1ccc(NC(=O)c2ccc(Cn3cc(Cl)cn3)cc2)cc1,0,0,0,0,0,0
COc1cccc(C(=O)Nc2cccc(-c3nnc(-c4ccccc4)o3)c2)c1,-,-,-,0,-,-
Cc1[nH]n(C(N)=S)c(=O)c1N=Nc1cccc([N+](=O)[O-])c1C,51.2,0,0,0,0,56.9
C/C(=N\OC(=O)c1ccc(F)cc1)c1nccs1,0,0,0,0,0,47
N/C(CN1CCSCC1)=N\OCc1c(F)cccc1Cl,49,0,0,0,0,0
CCCCc1ccc(NC(=O)CN(C)CC(=O)Nc2ccccc2Cl)cc1,0,0,0,0,0,0
Oc1ccc2ccccc2c1CNc1ccccn1,0,0,0,0,0,0
C=CCOc1ccc(C2C(C(=O)c3ccco3)=C(O)C(=O)N2CCCN(CC)CC)cc1 (configuration not stated),0,0,?,0,0,9.5
Cn1nc(-c2ccccn2)nc2c(=O)n(C)c(=O)nc1-2,0,0,0,8.91µM,0,0
CN(C)/C=C1\Oc2ccc3ccccc3c2C1=O,116,0,?,0,0,34
COc1ccc(C)cc1Nc1nc(N)c2ccccc2n1,55.5,0,0,0,0,28.2
Cc1ccc(NC(=O)CNC(=O)c2cccs2)c(O)c1,-,0,?,0,0,-
c1ccc(-c2ccn3nnnc3n2)cc1,74,0,0,0,0,36
Cc1nn(-c2ccccc2)c(N)c1N=O,0,0,0,0,0,0
